Screening results: PubChem BioAssay, SRMLSC
Shown are actives, neighbours in structure and some others; about 6.5% of the full set was active somewhere.
PMK inhibit: S. pneumoniae PMK inhibition; purified PMK, PK/LDH-coupled NADH absorbance 340 nm; inhibition, % at 10 µM; 65,000 tested, 0.49% active; AID 539;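 active means top-ranked compounds by inhibition in the single 10 µM screen, taking a fixed number of the strongest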;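 further: 0% = full reaction with DMSO carrier and 100% = background rate without enzyme reaction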
NADH enzymes: inhibition of NAD/NADH coupling enzymes, library profiling; 65,000 tested, 0.02% active; coupled PK/LDH NADH assays, four targets; IC50, µM (highest dose often 10 µM), without a hit: top-dose inhibition;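 active means single-dose screening hits from any of four coupled enzyme assays that gave an IC50 when retested across doses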;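 further: the DPM-DC format reads NADH fluorescence rather than 340 nm absorbance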
Abs 340nm: compound absorbs light at 340 nm; compound absorbance at 340 nm, fold over control; fold change at 10 µM; 65,000 tested, under 10 active; AID 708;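 active means at 10 µM dose, initial 340 nm absorbance at least 2 fold that of control wells; inactive means change under 2 fold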;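 further: initial absorbance extrapolated from kinetic A340 decline of NADH oxidation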
Spn DPM-DC inh: S. pneumoniae DPM-DC inhibition | calls only at 10 µM | purified DPM-DC, PK/LDH coupled NADH fluorescence | 65,000 tested, 0.49% active;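 active means the 320 compounds with the highest percent inhibition in the single-dose primary screen, excluding strongly autofluorescent ones, cut at about 32% in these data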;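 further: kinetic rate of NADH fluorescence loss reporting ADP formed by the decarboxylase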
Autofluor 339: intrinsic fluorescence of library compounds, ex339/em460 – biochemical, MLSMR library, data from DPM-DC assay, artefact control, profiling panel | compound autofluorescence, ex339/em460 nm, NADH buffer; active compounds read high; 1 = no-compound wells, NADH background | fluorescence fold increase at 10 µM | 65,000 tested, 5.5% active | AID 709;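 active means at 10 µM, mean starting fluorescence two-fold or more over control wells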;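 further: signal is the first read of a kinetic run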
Spn MK inh: blocks S. pneumoniae mevalonate kinase; 65,000 tested, 0.48% active; inhibition, % at 10 µM; purified MK, PK/LDH-coupled NADH absorbance 340 nm;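 active means ranked among the strongest by inhibition in the single 10 µM screen, a fixed top-ranked set picked for dose follow-up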
Active calls of the source: *; i = inactive; · = not tested or not shown; + = active, no number.

SMILES	PMK inhibit	NADH enzymes	Abs 340nm	Spn DPM-DC inh	Autofluor 339	Spn MK inh
O=C(C1CCCN(S(=O)(=O)c2ccc(F)cc2)C1)N(Cc1cccs1)C1CC1 (stereo not given)	0	5%	1	i	1	5
Cc1ccc(CNC(=O)C2CCN(S(=O)(=O)c3c(C)noc3C)CC2)cc1	19	5%	1	i	1	+
COCCCn1c(=N)c(C(N)=S)cc2c(=O)n3cccc(C)c3nc21	19	9%	0.99	i	1.9	2
CCCCOC(=O)CSC1=C(C#N)C(c2ccccc2OC)C(C#N)C(=O)N1 (stereo not given)	3	27%	0.99	i	1.1	78*
O=C(NCc1cccs1)c1cnc2ccccn2c1=O	4	3%	1.1	i	2*	0
Cc1ccc(S(=O)(=O)NCCCOC(=O)Nc2ccncc2)cc1	9	6%	1.1	i	1.1	·
Cc1c(C(=O)NC2CC2)oc2ccc(S(=O)(=O)N3CCCCCC3)cc12	12	5%	1	+	1	1
CN(C)c1ccc(CNCCC2(O)CCOC(C)(C)C2)cc1 (stereo not given)	61*	11%	1	i	1.1	41*
N#Cc1nc(-c2cccs2)oc1NCc1ccco1	0	2%	1.1	·	2.2*	4
Cc1ccc(CN(Cc2cc3cc(C)ccc3[nH]c2=O)C(=O)N2CCOCC2)cc1	15	14%	1	i	1.6	8
Cc1cc(-c2nc3ncccc3o2)ccc1N	7	5%	1.1	·	3*	9
O=C(Nc1ccc(-c2nc3ncccc3o2)cc1)c1ccc(Br)o1	0	7%	1.1	·	2	8
CCN(CC)C(=O)CN1CCN(c2ccccc2F)CC1	0	23%	1.1	i	1.1	68*
COc1cccc(C(c2sc3ncnn3c2O)N2CCN(C(=O)c3ccco3)CC2)c1 (stereo not given)	9	5%	1.1	i	1.1	5
O=C1CCCc2c1[nH]c1ccc(CN3CCCCC3)cc21	0	3%	1.1	·	2.1*	6
CC1CCN(Cc2ccc(-c3nn[nH]n3)cc2)CC1	1	1%	0.99	i	1	10
Cc1cc(C)n(CCc2nc3c4ccccc4n(CC(=O)Nc4ccc(Cl)cc4F)c(=O)n3n2)n1	2	1%	1	i	1.1	0
C=CCNc1nc(N2CCOCC2)c(C#N)c2c1CN(C)CC2	4	9%	1.1	i	1.3	11
CS(=O)(=O)Nc1ccccc1C(=O)NCc1ccco1	0	5%	1	·	3.9*	9
CCOC(=O)CSc1nc(N)c(C#N)c(CC(C)C)c1C#N	0	2%	1.1	i	1.2	5
CN(C)c1oc(-c2ccccc2Cl)nc1C#N	11	3%	1.1	i	2.7*	5
c1ccc2[nH]c(-c3cscn3)nc2c1	3	2%	0.97	i	0.99	4
Nc1nc2c(s1)CCc1c-2cnn1-c1ccccc1	5	21µM*	0.95	+	0.86	0
CCOc1ccc(CCNC(=O)C2CCCN(c3nn4c(=O)cc(C)nc4s3)C2)cc1 (stereo not given)	22	7%	1	i	1.1	0
Cc1ccc(-c2nc(C#N)c(NCc3ccco3)o2)cc1	18	10%	1	·	3.7*	2
SMILES	PMK inhibit	NADH enzymes	Abs 340nm	Spn DPM-DC inh	Autofluor 339	Spn MK inh
CCOc1ccccc1Oc1c(C)oc2cc(OC(=O)N3CCOCC3)ccc2c1=O	7	4%	1	i	1.1	4
Cc1oc2cc3c(C(=O)N4CCN(C)CC4)c(C)oc3cc2c1C(=O)N1CCN(C)CC1	22	12%	1	i	1	9
CCN(CC)CCOC(=O)c1ccc(N=CC2=C(O)CC(C)(C)CC2=O)cc1	6	17%	1.2	+	1	3
COc1ccc(CCC(=O)NC2=NCCS2)cc1OC	12	4%	1	i	0.98	0
O=C(c1nc2nc(-c3ccc(Cl)cc3)cc(C(F)(F)F)n2n1)N1CCOCC1	5	10%	1.1	·	3.2*	15
CCOc1ccc(C2C=C(c3ccccc3)Nc3ncnn32)cc1 (stereo not given)	8	9%	1.1	·	2.4*	10
COc1ccc(-c2cc(C(F)(F)F)n3ncc(C(=O)NCc4ccco4)c3n2)cc1	0	3%	1.1	·	2.2*	6
Cc1ccccc1NC(=O)C(C#N)Cc1cccnc1 (stereo not given)	10	6%	0.99	i	1.1	3
COC(=O)c1[nH]c2ccc(Cl)cc2c1NC(=O)CCN1CCN(C2CCCCC2)CC1	0	3%	1.1	i	1.9	4
Cc1ccc(OCC(=O)O)c(-n2nc3ccccc3n2)c1	12	8%	1	i	1.2	7
Cc1cc(N(C)C)c(C#N)c(N2CCOCC2)n1	3	5%	1	i	1.1	11
COc1cc2c(C#N)c(N3CCc4ccccc4C3)nc(N)c2c(N)n1	0	0%	1	·	2.2*	0
CCOC(=O)c1[nH]c2ccc(OCC)cc2c1NC(=O)CN1CCC2(CC1)OCCO2	10	7%	1.1	·	3.9*	3
CCOc1ccc(Nc2nc(Cc3nnc(SCC(=O)NCC4CCCO4)n3C)cs2)cc1 (stereo not given)	16	7%	0.95	i	1.1	5
CSC1=NCCN1C(=O)c1c(F)cccc1F	8	5%	1	i	1	6
Cc1cccn2c(=O)c3cc(C(=O)NCc4cccnc4)c(=N)n(C)c3nc12	9	9%	1	i	1.9	3
Cc1cc(C)n(-c2nc(-n3nc(C)cc3C)c3c4c(sc3n2)COC(C)(C)C4)n1	0	7%	1.1	i	1.3	11
O=C(Nc1cccc2nsnc12)C1CC(=O)N(c2ccccc2)C1 (stereo not given)	15	7%	1	i	1.4	3
Cc1c(C(=O)Nc2ccc3oc(-c4cccnc4)nc3c2)oc2ccccc12	8	11%	1.1	·	3.8*	13
Cc1ccc(-n2nc(C(=O)N3CCN(C)CC3)c3c4ccccc4n(C)c3c2=O)cc1	10	4%	0.99	i	1.2	2
N#Cc1nc(-c2cccs2)oc1NCc1ccccc1	4	2%	1.1	·	2.4*	0
Nc1nc2sc3c(c2cc1C(=O)N1CCOCC1)CCCC3	1	15%	1	·	2.2*	28
CC(C)c1ccccc1OCCNS(C)(=O)=O	0	0%	1.1	i	1.1	1
